HP1b chromo inh = HP1-beta chromodomain-methylated histone interaction inhibition | Potency, µM (titrated, usually from 114 µM), usual class: inhibitors | AID 540317 | 0.56% of 390,000 active | AlphaScreen HP1-beta / biotin-H3K9me3 peptide binding; also: nearly all actives have a fitted effect of over 70% in size
Target sequence (P83916 whole entry, looked up): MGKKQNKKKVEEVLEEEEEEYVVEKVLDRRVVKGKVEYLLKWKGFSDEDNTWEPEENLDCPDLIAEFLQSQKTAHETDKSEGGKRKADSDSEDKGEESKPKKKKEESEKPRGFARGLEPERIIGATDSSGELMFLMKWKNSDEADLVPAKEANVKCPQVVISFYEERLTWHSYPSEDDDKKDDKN
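HP1-beta protein (50 nM final) preincubated 30 min at room temperature with biotinylated H3(1-18)K9me3 peptide (50 nM) in PBS pH 7.4, 0.01% Tween-20, then compound added for 30 min. AlphaScreen streptavidin donor/nickel chelate acceptor beads (10 ug/mL final), 30 min dark, luminescence read.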
G9a inh = inhibitors of human histone lysine methyltransferase G9a | Potency, µM (series often up to 102 µM), hits mostly inhibitors | G9a H3K9 monomethylation, AlphaScreen, 2 h | AID 504332 | Q96KQ7 | 8.8% of 350,000 active; also: nearly all actives have a fitted effect of over 75% in size
Target sequence (Q96KQ7 913-1193 limits assumed): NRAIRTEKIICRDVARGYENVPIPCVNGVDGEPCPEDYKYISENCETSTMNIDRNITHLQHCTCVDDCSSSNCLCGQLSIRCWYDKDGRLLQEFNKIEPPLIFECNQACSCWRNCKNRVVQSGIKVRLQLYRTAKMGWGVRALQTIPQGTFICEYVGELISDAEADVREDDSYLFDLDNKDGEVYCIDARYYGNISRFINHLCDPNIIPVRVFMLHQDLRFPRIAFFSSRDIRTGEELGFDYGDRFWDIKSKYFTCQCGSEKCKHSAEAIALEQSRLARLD
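Readings reflect AlphaScreen signal from monomethyl-H3K9 antibody detection. HMT at 20 nM; substrate b-H3K9 500 nM; cofactor SAM 20 uM; 2 h RT reaction; compounds tested as titrations in qHTS with 15 min preincubation.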
JMJD2A Tudor = inhibitors of human JMJD2A Tudor domain | 4.4% of 390,000 active | Potency, µM (titrated, usually from 114 µM), usual class: inhibitors | O75164 | AlphaScreen JMJD2A-Tudor / H3K4me3 peptide binding; also: nearly all actives have a fitted effect of over 50% in size
Sfp PPTase inh = inhibitors of Bacillus subtilis Sfp phosphopantetheinyl transferase. Q9F4F7. Biochemical Sfp PPTase activity, qHTS. Potency, µM, usual class: inhibitors. 3.5% of 310,000 active;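 also: the enzyme is Sfp with the accession as filed and its product quenches rhodamine fluorescence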
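Step 1, compound plus 15 nM Sfp-PPTase, 15 min, room temperature. Step 2, add rhodamine-CoA (5 uM) and BHQ-2-YbbR (12.5 uM). Step 3, read 525/598 nm fluorescence at 0 and 30 min.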
BAZ2B inh = inhibitors of human BAZ2B bromodomain; Q9UIF8; AlphaScreen BAZ2B-H3K14Ac peptide displacement; Potency, µM (highest dose often 114 µM), hits mostly inhibitors; 4.4% of 360,000 active; also: nearly all actives have a fitted effect of over 60% in size
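BAZ2B 50 nM plus b-H3(5-23)K14Ac 50 nM, PBS pH 7.4/0.01% Tween-20, 30 min RT; compound added (max 110 uM), 30 min RT; streptavidin donor/Ni-chelate acceptor beads 10 ug/mL final, 20 min dark; AlphaScreen read.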
Of the large screens only hits and unclear results are named; the others gave an inactive call. A selection: hits, their analogues and other compounds. The true share with any hit is near 12%. Calls follow the shape of the dose curve; as a rule, active = well fitted curve in the direction sought with a large enough effect; inconclusive = small, poorly fitted or top-dose-only effect, or another doubt; inactive = no such curve, though single readings can be large; an effect the other way counts as inactive or inconclusive.

O=C(c1ccc2ccccc2n1)N1CCN(c2ccccc2O)CC1	G9a inh 44.7µM
COc1ccc(C(=O)O)cc1S(=O)(=O)N(C)CCc1ccccn1	none
Cc1ccccc1S(=O)(=O)Cc1ccc(C(=O)NCc2ccccc2)o1	none
COc1cc(C(=S)N2CCCC2)cc(Cl)c1OCC(=O)Nc1ccc(C)cc1C	HP1b chromo inh inconclusive, G9a inh 7.9µM, JMJD2A Tudor inconclusive, Sfp PPTase inh inconclusive, BAZ2B inh inconclusive
CN(CC(=O)Nc1ccc(F)c(F)c1F)C(=O)C1CCN(C(=O)Nc2ccccc2)CC1	none (no result: Sfp PPTase inh)
CCOc1ccc(N=C/C=C/c2ccccc2)c(O)c1	HP1b chromo inh inconclusive, G9a inh 50.1µM, JMJD2A Tudor 56.2µM, Sfp PPTase inh 50.1µM, BAZ2B inh 35.5µM
COC(=O)c1cc(NC(=O)Cc2cccs2)cc(C(=O)OC)c1	HP1b chromo inh inconclusive, G9a inh inconclusive, JMJD2A Tudor 45µM, BAZ2B inh 50µM
Cc1ccc(/C=N/NC(=O)c2ccccn2)o1	G9a inh inconclusive, Sfp PPTase inh 56µM
COc1ccc2c(c1)c(=O)oc1cc(O)ccc12	none
O=C(Cc1c(F)cccc1Cl)Nc1cc(S(=O)(=O)N2CCOCC2)ccc1N1CCCC1	none (no result: G9a inh, Sfp PPTase inh, BAZ2B inh)
CCN(CC)S(=O)(=O)c1cc(NC(=O)C(C)N(C)CC(=O)Nc2c(C)cccc2C)ccc1C (stereo not given)	none
COc1ccccc1NS(=O)(=O)c1ccc(N/N=C/C=C/c2ccccc2[N+](=O)[O-])c([N+](=O)[O-])c1	JMJD2A Tudor inconclusive, BAZ2B inh inconclusive
COc1cc(C(=S)N2CCN(C(c3ccccc3)c3ccccc3)CC2)cc(OC)c1O	HP1b chromo inh inconclusive, G9a inh 7.9µM, JMJD2A Tudor 56µM, Sfp PPTase inh 16µM, BAZ2B inh 40µM
CCc1nnc(NC(=O)CSc2nnc(COc3ccccc3)n2Cc2ccccc2)s1	none
COc1ccc(C(C(=O)NC2CCCCC2)N(C(=O)c2snc(C(N)=O)c2N)c2ccc(OC)cc2OC)cc1 (stereo not given)	none
CCOC(=O)Cn1c2[n+](c3ccccc31)CC(O)CS2 (stereo not given)	G9a inh inconclusive, JMJD2A Tudor 44.7µM, BAZ2B inh inconclusive
Cc1sc2nc(SCC(=O)Nc3cccc(C(=O)O)c3)[nH]c(=O)c2c1C	G9a inh 25.1µM (no result: Sfp PPTase inh)
CCOC(=O)C1(Cc2cccc(F)c2)CCN(Cc2nc(CC)[nH]c2C)CC1	G9a inh 39.8µM, JMJD2A Tudor 50.1µM, BAZ2B inh inconclusive
O=C(c1ccco1)[C@@H]1[C@@H]2C(=O)N(c3ccc(F)cc3)C(=O)[C@@H]2C2c3ccccc3C=CN21 (stereo not given in full)	G9a inh 3.16µM, BAZ2B inh inconclusive (no result: HP1b chromo inh, JMJD2A Tudor)
O=C(CN1CCOCC1)NNC(=S)Nc1ccc(Cl)cc1	G9a inh 40µM, BAZ2B inh inconclusive
CCCc1cc(=O)n2[nH]c(C)c(-c3ccccc3)c2n1	none
COc1ccc(C2=C(N3CCN(c4cccc(C)c4C)CC3)c3ccccc3C2=O)cc1	HP1b chromo inh inconclusive, G9a inh 3.2µM, JMJD2A Tudor 5µM, BAZ2B inh 2.2µM (no result: Sfp PPTase inh)
COc1ccc(-c2nc(S(=O)(=O)c3ccc(Cl)cc3)c(N3CCCCCC3)o2)cc1	G9a inh 20µM, JMJD2A Tudor 56µM (no result: Sfp PPTase inh)
O=C1C2=C(CCCC2)C(=O)N1c1cccc(OCCBr)c1	G9a inh 40µM
Cc1ccccc1CS(=O)(=O)c1nnc([C@H](Cc2ccccc2)NC(=O)OC(C)(C)C)o1	G9a inh 39.8µM, Sfp PPTase inh 7.94µM
CCCCn1c(-c2ccccc2)cnc1SCC(=O)NCCc1ccc(OC)c(OC)c1	HP1b chromo inh inconclusive, G9a inh inconclusive, JMJD2A Tudor 56.2µM, BAZ2B inh 44.7µM
COc1ccc(-c2cc(-c3c(O)c(OC)c4occc4c3OC)[nH]n2)cc1OC	HP1b chromo inh inconclusive, JMJD2A Tudor 56µM, BAZ2B inh inconclusive
COc1ccc(-c2noc(CN3CCC(Cc4ccccc4)CC3)n2)cc1	none
COc1ccccc1NC(=O)Cn1c(=O)c(N(C)C)c(N)n(C)c1=O	none
COc1ccc(N=C2NC(=O)/C(=C/c3ccc(O)c(OC)c3)S2)cc1	G9a inh inconclusive, BAZ2B inh inconclusive
COc1ccc(-c2cc(C(F)(F)F)n3nc(C(=O)NCCCn4ccnc4)cc3n2)cc1	JMJD2A Tudor inconclusive, Sfp PPTase inh inconclusive, BAZ2B inh inconclusive
CCCCCC(=O)Nc1nc(C)c(-c2csc(Nc3ccccc3OCC)n2)s1	G9a inh inconclusive, JMJD2A Tudor inconclusive, Sfp PPTase inh inconclusive
C=CCOc1ccc(C2NC(=O)c3ccccc3O2)cc1 (stereo not given)	none
Nc1nnnn1/N=C/c1cc(Br)ccc1O	JMJD2A Tudor 28µM (no result: G9a inh, Sfp PPTase inh, BAZ2B inh)
O=C(Nc1nnc(C2=COCCO2)o1)c1ccc(S(=O)(=O)N2CCCCC2)cc1	G9a inh inconclusive, JMJD2A Tudor 79µM (no result: BAZ2B inh)
S=c1nc(C2CCCCC2)[nH][nH]1	G9a inh inconclusive, JMJD2A Tudor 5µM, Sfp PPTase inh 56µM
O=C(NN=C1CCCC1)c1cc(O)cc(O)c1	HP1b chromo inh inconclusive, JMJD2A Tudor inconclusive, BAZ2B inh 79µM (no result: G9a inh)
O=C(NC1CCCCCC1)C1c2ccccc2C(=O)N1C1CC1 (stereo not given)	G9a inh 8.91µM
CCOC(=O)C(NCc1ccccn1)(NC(=O)c1cccnc1)C(F)(F)F (stereo not given)	JMJD2A Tudor 63.1µM, Sfp PPTase inh inconclusive, BAZ2B inh 56.2µM
CC(=O)N1C(=O)C2(C(C#N)=C(N)Oc3n[nH]c(-c4ccccn4)c32)c2ccccc21 (stereo not given)	none
Cc1ccc(OCC(=O)N2CCC(C)CC2)c([N+](=O)[O-])n1	G9a inh inconclusive (no result: Sfp PPTase inh)
COc1ccc(C2=Nc3ccc(F)cc3NC(c3cccc(C(F)(F)F)c3)=N2)cc1	G9a inh inconclusive (no result: Sfp PPTase inh)
OC(COC1CCCCC1)CN1CCN(c2ccccc2)CC1 (stereo not given)	none
CCNC(=O)c1ccccc1SCc1ccccc1	G9a inh inconclusive
Cc1c(NC(=O)CN(c2ccc(F)cc2)S(=O)(=O)c2ccccc2)c(=O)n(-c2ccccc2)n1C	G9a inh 45µM, BAZ2B inh inconclusive
COc1ccc2[nH]c(C(=O)O)c(CCC(=O)O)c2c1	G9a inh inconclusive
O=C(CN1CCCC1)N/N=C/c1c(O)ccc2ccccc12	JMJD2A Tudor 79.4µM, BAZ2B inh 28.2µM
Cc1c2ccccc2c(C)c2c1ccc1ccccc12	none (no result: Sfp PPTase inh)
O=C(/C=C/c1ccco1)Nc1ccc(Cl)c(-c2nc3cc(Cl)ccc3o2)c1	none (no result: Sfp PPTase inh)
O=Cc1cccn1-c1ccc(O)cc1	BAZ2B inh 79.4µM
CC1SC(=NC(=O)c2ccco2)NC1=O (stereo not given)	G9a inh 50µM, JMJD2A Tudor inconclusive
COc1ccc(CNC(=O)COC(=O)CC(NC(N)=O)c2ccc(Cl)cc2)cc1OC (stereo not given)	none (no result: Sfp PPTase inh)
CCCCC(=O)OCC(=O)c1cc(C)n(-c2c(C)n(C)n(-c3ccccc3)c2=O)c1C	none
Cc1ccc(N2C(=O)CC(Sc3ccccc3C(=O)O)C2=O)cc1C (stereo not given)	G9a inh 1.58µM, Sfp PPTase inh 50.1µM

High-throughput results: PubChem, National Center for Advancing Translational Sciences (NCATS)
